Laboratory results taken from PubChem BioAssay (Tox21).
Records with an inconclusive call do not appear. Entries that show only a call come without a potency. Values without a mark were called inactive. Calls of active or inactive are those of the source. Calls come from the whole dose curve; as a rule, active = well fitted cell-killing curve with a large enough effect in the repeat runs; inconclusive = weak or mixed curves, or effect the other way; inactive = flat fitted curve, though single readings scatter.

Key:
[1] = cAMP Responsive Elements (CRE) small molecule antagonists, cell-based qHTS assay: qHTS cell viability counter screen (AID 2060913); conditions: CRE-bla HEK293T viability, CellTiter-Glo luminescence, 5 h; series mostly up to 92.4 µM; note: nearly all actives have a fitted effect of over 40% in size; note: potency is the fitted concentration of half-maximal effect
Summary of the method: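 CRE-bla HEK293T cells (2,000/well, 18 h) given compound plus NKH477 0.25 uM final for 3 h at 37C; viability counter-screen by CellTiter-Glo luminescence in same wells after 30 min.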

[2] = cAMP Responsive Elements (CRE) small molecule agonists, cell-based qHTS assay: qHTS cell viability counter screen (AID 2060914); conditions: CRE-bla HEK293T viability, CellTiter-Glo luminescence, 5 h; series mostly up to 92.4 µM;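 note: viability read after 3 h of compound exposure; nearly all actives have a fitted effect of over 50% in size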
Summary of the method: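 HEK 293T CRE-bla; DMEM + 10% dialyzed FBS, 25 mM HEPES; 18 h pre-incubation; compound 3 h, 37 °C/5% CO2; CellTiter-Glo added after reporter read; luminescence after 30 min RT.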

Row | SMILES | Potency [1] | Potency [2] | activity change, negative = cytotoxicity [2] | viability change, negative = cytotoxic [1]
1 | CCCOC(OCCC)OCCC | inactive | inactive |  | 
2 | CCCCCCCCN | inactive | inactive |  | 
3 | C[C@]12CCC(=O)C=C1C=C[C@@H]1[C@@H]2CC[C@@]2(C)[C@H]1CC[C@@]21CCC(=O)O1 | inactive | inactive |  | 
4 | N#Cc1cc(NC(=O)C(=O)O)c(Cl)c(NC(=O)C(=O)O)c1 | inactive | inactive |  | 
5 | C=C(C)C(=O)OCC(C)C | inactive | inactive |  | 
6 | Cc1ccnc2c1NC(=O)c1cccnc1N2C1CC1 | inactive | inactive |  | 
7 | CC(=O)Nc1ccc(N)cc1 | inactive | inactive |  | 
8 | CCCCCCCCOC(=O)c1ccc(O)cc1 | inactive | inactive |  | 
9 | CC(=O)CC(C)C | inactive | inactive |  | 
10 | Nc1ccc(S(=O)(=O)Nc2nccs2)cc1 | inactive | inactive |  | 
11 | C=C(c1ccc(C(=O)O)cc1)c1cc2c(cc1C)C(C)(C)CCC2(C)C | inactive | inactive |  | 
12 | Cc1nnc(SCC2=C(C(=O)O)N3C(=O)[C@@H](NC(=O)Cn4cnnn4)[C@H]3SC2)s1 | inactive | inactive |  | 
13 | CCCCCCCCCCCCN(CCCCCCCCCCCC)CCCCCCCCCCCC | inactive | inactive |  | 
14 | Nc1cccc(O)c1 | inactive | inactive |  | 
15 | Oc1ccc(N=Nc2ccccc2)cc1 | inactive | inactive |  | 
16 | Nc1ccc(S(=O)(=O)O)cc1 | inactive | inactive |  | 
17 | Oc1ccccc1C=NCc1ccccc1 | inactive | inactive |  | 
18 | C[C@H]1COc2c(C3(N)CC3)c(F)cc3c(=O)c(C(=O)O)cn1c23 | inactive | inactive |  | 
19 | O=C(O)c1ccc(-n2nc(-c3ccccc3O)nc2-c2ccccc2O)cc1 | inactive | inactive |  | 
20 | C=CCS(=O)(=O)O | inactive | inactive |  | 
21 | OCCN1C[C@H](O)[C@@H](O)[C@H](O)[C@H]1CO | inactive | inactive |  | 
22 | CCc1ccc(C(c2ccc(CC)cc2)C(Cl)Cl)cc1 | inactive | inactive |  | 
23 | CCC(C)c1ccccc1O (stereo not given) | inactive | inactive |  | 
24 | C=CC(=O)OCCCCCCCC | inactive | inactive |  | 
25 | CCc1occc(=O)c1O | inactive | inactive |  | 

Row | SMILES | Potency [1] | Potency [2] | activity change, negative = cytotoxicity [2] | viability change, negative = cytotoxic [1]
26 | [O-][n+]1ccccc1SSc1cccc[n+]1[O-] | 461 nM (active) |  | -16.6% [at 18.9 µM] | 
27 | COC(C)(OC)OC | inactive | inactive |  | 
28 | CC(=O)Nc1cccc(O)c1 | inactive | inactive |  | 
29 | CNC(=O)c1c(I)c(NC(C)=O)c(I)c(C(=O)O)c1I | inactive | inactive |  | 
30 | COc1ccc(NS(=O)(=O)c2ccc(N)cc2)nn1 | inactive | inactive |  | 
31 | COC(c1ccccc1)(c1ccccc1)[C@H](Oc1nc(C)cc(C)n1)C(=O)O | inactive | inactive |  | 
32 | CCOc1ccc(N)c([N+](=O)[O-])c1 | inactive | inactive |  | 
33 | O=C(O)c1ccccc1 | inactive | inactive |  | 
34 | CCc1c2c(nc3ccc(OC(=O)N4CCC(N5CCCCC5)CC4)cc13)-c1cc3c(c(=O)n1C2)COC(=O)[C@]3(O)CC | inactive | inactive |  | 
35 | CC(=O)CC(C)=O | inactive | inactive |  | 
36 | COc1ccc(CN(CCN(C)C)c2ncccn2)cc1 | inactive | inactive |  | 
37 | CC(C)CCCCCCN | inactive | inactive |  | 
38 | CNS(=O)(=O)CCc1ccc2[nH]cc(C3CCN(C)CC3)c2c1 | inactive | inactive |  | 
39 | CC(c1cc2ccccc2s1)N(O)C(N)=O (stereo not given) | inactive | inactive |  | 
40 | CC(O)CCCCn1c(=O)c2c(ncn2C)n(C)c1=O (stereo not given) | inactive | inactive |  | 
41 | CCO[Si](CCC1CCC2OC2C1)(OCC)OCC (stereo not given) | inactive | inactive |  | 
42 | NC(N)=NCCC[C@H](N)C(=O)O |  |  | -0.412% [at 8.39 µM] | -0.587% [at 8.39 µM]
43 | O=C(c1ccccc1O)c1ccccc1O | inactive | inactive |  | 
44 | CCc1cc(C(N)=S)ccn1 | inactive | inactive |  | 
45 | O=C(O)c1ccccc1Nc1cc(Cl)ccc1C(=O)O |  |  | 0.206% [at 18.9 µM] | -0.998% [at 18.9 µM]
46 | O=c1cc(O)c(Cl)c[nH]1 | inactive | inactive |  | 
47 | C[C@H](CCC(=O)O)[C@H]1CC[C@H]2[C@@H]3[C@H](O)C[C@@H]4C[C@H](O)CC[C@]4(C)[C@H]3C[C@H](O)[C@]12C | inactive | inactive |  | 
48 | COc1ccc2cc1Oc1cc3c(cc1OC)CC[N+](C)(C)[C@H]3Cc1ccc(cc1)Oc1c(OC)c(OC)cc3c1[C@@H](C2)[N+](C)(C)CC3 | inactive | inactive |  | 
49 | C[N+]1(C)CCC(OC(=O)C(O)(c2ccccc2)C2CCCC2)C1 (stereo not given) | inactive | inactive |  | 
50 | CCOC(=O)C1=NOC(c2ccccc2)(c2ccccc2)C1 | inactive | inactive |  | 
